# Reference: PubChem BioAssay AID741 (SRMLSC, 2007)
# Results filed as inconclusive are left out. Calls of active or inactive are those of the source. Rule as the data show it: active = toxicity enhancement factor above about 0.054; inconclusive = between about 0.00067 and that limit; inactive = weaker than that.
# Test: reversers of MRP drug resistance, dose response, cell-based (AID 741)
# Details: MRP-overexpressing cells, viability with/without cytotoxic drug; slope difference: measured here: slope difference tox minus reversal, stronger effect = higher value; toxicity enhancement factor: stronger effect = higher value; viability: measured here: viability series, compound alone, at 10 µM, stronger effect = lower value
SMILES,slope difference,toxicity enhancement factor,viability
c1ccc2sc(N3CN(CCN4CCOCC4)CN(c4nc5ccccc5s4)C3)nc2c1,-1.81,-0.0158 (inactive),104%
CS(=O)(=O)Nc1ccc([N+](=O)[O-])cc1Oc1ccccc1,-0.667,-0.0071 (inactive),97.8%
Cc1cccc(Cn2c(NCC(C)O)nc3c2c(=O)n(C)c(=O)n3C)c1 (centres undefined),-0.509,-0.0055 (inactive),93.7%
CCOc1ccccc1Nc1nc(N)nc(CN(C)C2CCCCC2)n1,-0.105,-0.0012 (inactive),92.2%
Cc1oncc1C(=O)Nc1ccc(C(F)(F)F)cc1,-0.34,-0.0035 (inactive),96.5%
CCOC(=O)N1CCC(Nc2c(Nc3cccc(CC)c3)c(=O)c2=O)CC1,5.23,0.268 (active),73.6%
c1ccc(N2CCN(c3ccccc3)C2c2ccncc2)cc1,3.19,0.0739 (active),82.9%
Cc1ccc(N2C(N)=C(C#N)C(c3cccnc3)C3=C2CC(C)(C)CC3=O)cc1 (centres undefined),2.48,0.0915 (active),57.5%
CC(C)Cc1ccc(C(C)C(=O)O)cc1 (centres undefined),-0.62,-0.0059 (inactive),93.7%
CCc1nc(SCC(=O)Nc2c(C)nn(C)c2C)c2cnn(-c3ccccc3)c2n1,-0.333,-0.0042 (inactive),79.1%
CCCNc1nc2c(c(=O)n(C)c(=O)n2C)n1Cc1ccc(F)cc1,-0.107,-0.0012 (inactive),92.8%
O=C1Nc2cc(C(=O)N3CCN(Cc4ccccc4)CC3)ccc2SC1N1CCOCC1 (centres undefined),-0.0531,-0.0007 (inactive),83.2%
CC1(C)CC(=O)C2=C(C1)N(c1cccc(O)c1)C1=C(C2)C(=O)CC(C)(C)C1,3.34,0.0743 (active),87.2%
O=C(NCCCn1ccnc1)c1sc2cccc(F)c2c1Cl,-0.0975,-0.001 (inactive),96.9%
CCCCCC(O)c1cccc(OCc2ccc3ccccc3n2)c1 (centres undefined),-0.009,-0.0001 (inactive),102%
CCCc1cc(Nc2c(C)n(C)n(-c3ccccc3)c2=O)n2c(nc3ccccc32)c1C#N,4.27,0.0896 (active),97.6%
O=C(O)c1ccc(-n2nnnc2SCc2ccccc2)cc1,-0.76,-0.0082 (inactive),88.7%
CCOC(=O)Nc1ccc(S(=O)(=O)Nc2nccc(C)n2)cc1,-0.237,-0.0025 (inactive),97.4%
Cc1ccc(N2C(N)=C(C#N)C(c3cccnc3)C3=C2CCCC3=O)cc1 (centres undefined),2.44,0.0726 (active),62.7%
COc1ccc(N2C(=O)C(Cl)=C(N3CCCC3)C2=O)cc1,-0.145,-0.0016 (inactive),91.8%
CCOC(=O)/C(C#N)=C/c1cc(C)n(-c2ccc(C)cc2)c1C,-0.0151,-0.0003 (inactive),63.7%
O=C1CCCC2=C1C(c1cccs1)n1nc(SCc3ccccc3F)nc1N2 (centres undefined),2.51,0.0631 (active),69.6%
CCCn1c(=O)[nH]c(=O)c2[nH]cnc21,-0.568,-0.0054 (inactive),101%
CN1C(C(=O)Nc2ccccn2)=C(O)c2ccccc2S1(=O)=O,-0.409,-0.0045 (inactive),92.3%
COC(=O)Nc1ccc(S(=O)(=O)Nc2cccc3ccccc23)cc1,-0.0221,-0.0003 (inactive),77.7%

SMILES,slope difference,toxicity enhancement factor,viability
Cc1cc(C)cc(OCc2nnc(SCC(=O)c3ccc(Br)cc3)o2)c1,-0.893,-0.0094 (inactive),92.3%
Cc1cccc(OCc2nnc(SCC(=O)c3ccccc3)o2)c1,-0.739,-0.007 (inactive),97.4%
COC(=O)Nc1ccc(S(=O)(=O)N2c3ccccc3CCC2C)cc1 (centres undefined),-2.95,-0.0581 (inactive),20.1%
CC1(C)CC(=O)C2=C(C1)N(c1ccccc1)C(N)=C(C#N)C2c1cccnc1 (centres undefined),2.68,0.105 (active),60%
CN1C(=O)C(CC(=O)Nc2ccc3c(c2)Cc2ccccc2-3)N(C)C1=O (centres undefined),-0.0851,-0.0009 (inactive),94.5%
Cc1ccc(Cn2c(N3CCCCCC3)nc3c2c(=O)[nH]c(=O)n3C)cc1,-0.91,-0.0097 (inactive),88.2%
Cc1cccc2cc(CN(Cc3nnnn3Cc3ccco3)C3CCCC3)c3nnnn3c12,-1.43,-0.027 (inactive),51.1%
O=C(NCc1ccccn1)c1cn(CCc2ccccc2)nn1,-0.117,-0.0012 (inactive),97.1%
COc1ccc(Cl)cc1C(=O)Nc1ccccc1N1CCN(C(=O)C(C)C)CC1,-0.352,-0.0048 (inactive),75.7%
CCCN1C2=C(C(=O)CC(C)(C)C2)C(c2ccc(F)cc2)C2=C1c1ccccc1C2=O (centres undefined),3.28,0.126 (active),64.6%
CCCCC1C(=O)N(c2ccccc2)N(c2ccccc2)C1=O,-0.496,-0.0047 (inactive),101%
N#Cc1ccc(CSc2nnc(-c3cccs3)n2-c2ccccc2)cc1,-0.904,-0.0117 (inactive),79%
CCOC(=O)c1sc(NC(=O)CSc2nnc(-c3ccco3)n2CC)c(C(=O)OCC)c1C,3.89,0.364 (active),54.8%
CC(C)CCn1c(=O)c2ccccc2n2c(CN(C)Cc3ccccc3)nnc12,2.35,0.0598 (active),82.3%
CN1C(C(=O)Nc2ccccn2)=C(O)c2sccc2S1(=O)=O,-0.669,-0.0064 (inactive),103%
COc1ccc2cc(C(c3nnnn3C(C)(C)C)N3CCc4ccccc4C3)c(=O)[nH]c2c1 (centres undefined),-0.322,-0.0045 (inactive),76.3%
Cc1cccc2cc(CN(Cc3nnnn3C3CCCCC3)C3CCCC3)c3nnnn3c12,3.91,0.117 (active),74.2%
N#CC1=C(N)N(c2ccccc2)C2=C(C(=O)CCC2)C1c1ccccc1 (centres undefined),4.41,0.144 (active),70.1%
O=C(CSc1nnnn1-c1ccccc1)N1CCc2ccccc21,-1.04,-0.0102 (inactive),85.8%
CC1(C)CC(=O)C2=C(C1)N(c1ccccc1)C(N)=C(C#N)C2c1ccccc1 (centres undefined),3.21,0.108 (active),73.3%
CCn1c(N)c(C(=O)N2CCOCC2)sc1=S,-0.557,-0.0052 (inactive),101%
CCN(C(=O)c1cn(C)c(=O)c2cc(OC)c(OC)cc12)c1cc(OC)ccc1OC,4.18,0.129 (active),77.9%
Cc1ccc(/C=N/Nc2nc(Cl)c(Cl)cc2Cl)s1,-0.0549,-0.0006 (inactive),99.8%
O=C(c1ccccc1)c1ccc2n1CCC2C(=O)O (centres undefined),-0.0977,-0.001 (inactive),106%
COCC(C)OC(=O)C(C#N)c1nc2ccccc2nc1N1CCN(Cc2ccccc2)CC1 (centres undefined),-0.109,-0.0013 (inactive),89.3%

SMILES,slope difference,toxicity enhancement factor,viability
CCOC(=O)c1c(C)[nH]c(N=Nc2ccc(C)cc2)c1C,-0.597,-0.006 (inactive),98.7%
COc1ccc(/C=C/C(=O)Nc2ccccc2C(=O)O)cc1OC,-1.07,-0.0098 (inactive),95.7%
Cn1c(=O)c2c(nc(NC3CCCCC3)n2CC(O)COc2ccccc2)n(C)c1=O (centres undefined),-0.557,-0.0085 (inactive),68.8%
Cc1ccc(Cl)c(Nc2ccccc2C(=O)O)c1Cl,-0.97,-0.0098 (inactive),92.5%
C=CCN1C(=O)/C(=C2/Sc3ccccc3N2C)SC1=Nc1c(C)n[nH]c1C,4.41,0.241 (active),66.9%
CC(C)(C)C(=O)[C@@H]1[C@@H]2C(=O)N(C3CCCCC3)C(=O)[C@@H]2[C@H]2c3ccccc3C=CN12,2.83,0.061 (active),85.2%
c1ccc2c(c1)nc1n2CN(Cc2ccc3c(c2)OCO3)CN1,-0.301,-0.0032 (inactive),85.8%
CC(C(=O)O)c1cccc(C(=O)c2ccccc2)c1 (centres undefined),-1.03,-0.0105 (inactive),92.4%
COc1ccc(N2C(N)=C(C#N)C(c3cccnc3)C3=C2CC(C)(C)CC3=O)cc1 (centres undefined),2.07,0.0615 (active),63%
c1ccc(-c2nc(N3CCOCC3)c3ccccc3n2)nc1,-2.79,-0.0278 (inactive),87%
COc1ccc2cc([C@H](C)C(=O)O)ccc2c1,-0.665,-0.0066 (inactive),96.6%
COc1ccc(C)cc1-n1c(N)c(C#N)c(C#N)c1-c1ccc(OC)c(OC)c1OC,2.33,0.077 (active),61.5%
CCN(CC)C(=O)CSc1nc2c(sc(=S)n2-c2ccccc2)c(=O)n1Cc1ccco1,3.95,0.0846 (active),87.8%
O=C(O)Cc1ccc(-c2ccccc2)cc1,-0.343,-0.0033 (inactive),99.6%
COc1ccccc1Nc1nc(N)nc(CN2CCOCC2)n1,-0.589,-0.0058 (inactive),98.2%
CC(Cc1ccc(O)c(O)c1)C(C)Cc1ccc(O)c(O)c1 (centres undefined),-0.864,-0.009 (inactive),86.2%
CCOc1nc2c(c(=O)n(C)c(=O)n2C)n1Cc1ccccc1Cl,-0.531,-0.0077 (inactive),71%
COC(=O)c1ccccc1NC(=O)c1cccs1,-0.205,-0.0023 (inactive),87.5%
COC(=O)Nc1ccc(S(=O)(=O)Nc2ccc(O)cc2)cc1,-0.156,-0.0016 (inactive),90.5%
CCCNS(=O)(=O)c1ccc(NC(=O)c2ccccn2)cc1,-0.0969,-0.001 (inactive),99.5%
CSc1nnc(-c2cc3ccccc3cc2O)n1C,-0.153,-0.0016 (inactive),101%
CCc1cccc2c3c([nH]c12)C(CC)(CC(=O)O)OCC3 (centres undefined),-0.174,-0.0019 (inactive),92.5%
COC(=O)C(C)Sc1nnc2n(-c3cccc(C)c3)c(=O)c3c4c(sc3n12)CCCC4 (centres undefined),2.9,0.061 (active),85.9%
